The values below come from ChEMBL document CHEMBL1961873, “Compounds: GSK PKIS; Assays: Nanosyn kinase panel” (2012).

Assay [1] has as its target Platelet-derived growth factor receptor beta (Homo sapiens) (UniProt P09619). To be noted: at 1 µM.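 Also: each value is a mean percent inhibition.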
Assay [2] concerns the target Tyrosine-protein kinase FRK (Homo sapiens) (UniProt P42685). As to conditions: at 0.1 µM.
Assay [3] has the same target. As to conditions: at 1 µM.
Assay [4] has as its target Protein-tyrosine kinase 2-beta (Homo sapiens) (UniProt Q14289). As to conditions: at 0.1 µM.
Assay [5] has the same target. As to conditions: at 1 µM.
Assay [6] deals with Proto-oncogene tyrosine-protein kinase receptor Ret (Homo sapiens) (UniProt P07949). As to conditions: at 0.1 µM.
Assay [7] shares this target. To be noted: at 1 µM.
For assay [8], the system named is Proto-oncogene tyrosine-protein kinase receptor Ret (Homo sapiens), P07949 [V804L]. As to conditions: at 0.1 µM.
Assay [9] shares this test system. To be noted: at 1 µM.
Assay [10] relates to Proto-oncogene tyrosine-protein kinase receptor Ret (Homo sapiens), P07949 [Y791F]. To be noted: at 0.1 µM.
Assay [11] has the same test system. As to conditions: at 1 µM.
Assay [12] addresses Macrophage-stimulating protein receptor (Homo sapiens) (UniProt Q04912). To be noted: at 0.1 µM.
The target is the same in assay [13]. To be noted: at 1 µM.
The target of assay [14] is Proto-oncogene tyrosine-protein kinase ROS (Homo sapiens) (UniProt P08922). To be noted: at 0.1 µM.
The target is the same in assay [15]. As to conditions: at 1 µM.
Assay [16] deals with Proto-oncogene tyrosine-protein kinase Src (Homo sapiens) (UniProt P12931). To be noted: at 0.1 µM.
Assay [17] has the same target. As to conditions: at 1 µM.
For assay [18], the target named is Tyrosine-protein kinase Srms (Homo sapiens) (UniProt Q9H3Y6). To be noted: at 0.1 µM.
Assay [19] shares this target. As to conditions: at 1 µM.
The target of assay [20] is Tyrosine-protein kinase SYK (Homo sapiens) (UniProt P43405). As to conditions: at 0.1 µM.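 Also: reported percentages are mean inhibition values for SYK.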

Chain of Tyrosine-protein kinase FRK (Homo sapiens) (P42685 whole entry): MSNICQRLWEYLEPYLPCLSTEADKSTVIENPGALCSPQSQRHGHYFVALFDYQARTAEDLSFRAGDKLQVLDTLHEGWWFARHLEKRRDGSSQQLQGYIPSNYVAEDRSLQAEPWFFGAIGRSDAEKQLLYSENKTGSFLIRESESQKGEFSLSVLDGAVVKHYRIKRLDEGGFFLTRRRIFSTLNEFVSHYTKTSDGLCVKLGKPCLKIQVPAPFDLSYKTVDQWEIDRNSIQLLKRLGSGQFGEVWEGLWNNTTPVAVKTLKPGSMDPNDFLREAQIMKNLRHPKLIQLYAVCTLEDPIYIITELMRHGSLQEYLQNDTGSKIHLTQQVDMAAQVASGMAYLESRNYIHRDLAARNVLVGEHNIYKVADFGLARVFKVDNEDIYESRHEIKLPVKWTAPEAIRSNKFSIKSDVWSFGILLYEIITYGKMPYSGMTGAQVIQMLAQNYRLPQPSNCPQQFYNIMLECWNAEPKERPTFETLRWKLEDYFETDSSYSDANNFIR
Chain of Macrophage-stimulating protein receptor (Homo sapiens) (Q04912 25-304 limits assumed): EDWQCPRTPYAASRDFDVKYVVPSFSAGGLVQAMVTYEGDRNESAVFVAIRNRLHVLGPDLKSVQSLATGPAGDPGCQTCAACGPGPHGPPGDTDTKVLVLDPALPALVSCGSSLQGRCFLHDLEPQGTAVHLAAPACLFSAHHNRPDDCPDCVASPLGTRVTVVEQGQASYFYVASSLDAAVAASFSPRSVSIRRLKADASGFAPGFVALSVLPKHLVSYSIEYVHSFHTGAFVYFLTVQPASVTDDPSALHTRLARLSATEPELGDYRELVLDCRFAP
Chain of Macrophage-stimulating protein receptor (Homo sapiens) (Q04912 310-1400 limits assumed): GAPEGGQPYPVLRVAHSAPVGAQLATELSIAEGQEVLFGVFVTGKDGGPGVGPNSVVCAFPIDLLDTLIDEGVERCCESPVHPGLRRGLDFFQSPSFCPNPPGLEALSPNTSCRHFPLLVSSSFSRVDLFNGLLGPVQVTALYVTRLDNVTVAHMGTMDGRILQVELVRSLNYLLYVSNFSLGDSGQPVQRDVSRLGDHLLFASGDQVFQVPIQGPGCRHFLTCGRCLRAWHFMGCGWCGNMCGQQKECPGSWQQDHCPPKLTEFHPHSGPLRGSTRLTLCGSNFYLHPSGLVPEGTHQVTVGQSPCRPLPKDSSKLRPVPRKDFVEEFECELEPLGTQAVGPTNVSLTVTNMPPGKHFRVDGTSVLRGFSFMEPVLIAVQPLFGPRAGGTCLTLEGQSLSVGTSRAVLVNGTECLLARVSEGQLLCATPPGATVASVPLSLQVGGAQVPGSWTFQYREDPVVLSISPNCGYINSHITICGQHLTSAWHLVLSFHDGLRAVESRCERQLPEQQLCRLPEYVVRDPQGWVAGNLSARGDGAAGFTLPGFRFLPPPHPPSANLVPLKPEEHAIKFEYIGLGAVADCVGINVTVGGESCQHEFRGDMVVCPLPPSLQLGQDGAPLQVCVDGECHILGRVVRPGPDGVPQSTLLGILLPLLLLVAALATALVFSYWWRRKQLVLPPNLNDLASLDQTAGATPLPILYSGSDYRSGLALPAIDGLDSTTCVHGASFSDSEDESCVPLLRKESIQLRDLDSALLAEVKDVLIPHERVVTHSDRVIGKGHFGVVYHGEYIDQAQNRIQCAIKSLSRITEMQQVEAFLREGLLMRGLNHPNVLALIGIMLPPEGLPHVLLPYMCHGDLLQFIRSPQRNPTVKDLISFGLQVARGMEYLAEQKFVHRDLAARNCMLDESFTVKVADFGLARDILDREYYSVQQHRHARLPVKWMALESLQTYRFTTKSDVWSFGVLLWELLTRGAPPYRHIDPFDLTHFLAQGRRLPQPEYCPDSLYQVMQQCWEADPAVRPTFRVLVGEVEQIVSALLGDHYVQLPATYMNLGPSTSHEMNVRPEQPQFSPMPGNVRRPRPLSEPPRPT
Chain of Proto-oncogene tyrosine-protein kinase ROS (Homo sapiens) (P08922 whole entry): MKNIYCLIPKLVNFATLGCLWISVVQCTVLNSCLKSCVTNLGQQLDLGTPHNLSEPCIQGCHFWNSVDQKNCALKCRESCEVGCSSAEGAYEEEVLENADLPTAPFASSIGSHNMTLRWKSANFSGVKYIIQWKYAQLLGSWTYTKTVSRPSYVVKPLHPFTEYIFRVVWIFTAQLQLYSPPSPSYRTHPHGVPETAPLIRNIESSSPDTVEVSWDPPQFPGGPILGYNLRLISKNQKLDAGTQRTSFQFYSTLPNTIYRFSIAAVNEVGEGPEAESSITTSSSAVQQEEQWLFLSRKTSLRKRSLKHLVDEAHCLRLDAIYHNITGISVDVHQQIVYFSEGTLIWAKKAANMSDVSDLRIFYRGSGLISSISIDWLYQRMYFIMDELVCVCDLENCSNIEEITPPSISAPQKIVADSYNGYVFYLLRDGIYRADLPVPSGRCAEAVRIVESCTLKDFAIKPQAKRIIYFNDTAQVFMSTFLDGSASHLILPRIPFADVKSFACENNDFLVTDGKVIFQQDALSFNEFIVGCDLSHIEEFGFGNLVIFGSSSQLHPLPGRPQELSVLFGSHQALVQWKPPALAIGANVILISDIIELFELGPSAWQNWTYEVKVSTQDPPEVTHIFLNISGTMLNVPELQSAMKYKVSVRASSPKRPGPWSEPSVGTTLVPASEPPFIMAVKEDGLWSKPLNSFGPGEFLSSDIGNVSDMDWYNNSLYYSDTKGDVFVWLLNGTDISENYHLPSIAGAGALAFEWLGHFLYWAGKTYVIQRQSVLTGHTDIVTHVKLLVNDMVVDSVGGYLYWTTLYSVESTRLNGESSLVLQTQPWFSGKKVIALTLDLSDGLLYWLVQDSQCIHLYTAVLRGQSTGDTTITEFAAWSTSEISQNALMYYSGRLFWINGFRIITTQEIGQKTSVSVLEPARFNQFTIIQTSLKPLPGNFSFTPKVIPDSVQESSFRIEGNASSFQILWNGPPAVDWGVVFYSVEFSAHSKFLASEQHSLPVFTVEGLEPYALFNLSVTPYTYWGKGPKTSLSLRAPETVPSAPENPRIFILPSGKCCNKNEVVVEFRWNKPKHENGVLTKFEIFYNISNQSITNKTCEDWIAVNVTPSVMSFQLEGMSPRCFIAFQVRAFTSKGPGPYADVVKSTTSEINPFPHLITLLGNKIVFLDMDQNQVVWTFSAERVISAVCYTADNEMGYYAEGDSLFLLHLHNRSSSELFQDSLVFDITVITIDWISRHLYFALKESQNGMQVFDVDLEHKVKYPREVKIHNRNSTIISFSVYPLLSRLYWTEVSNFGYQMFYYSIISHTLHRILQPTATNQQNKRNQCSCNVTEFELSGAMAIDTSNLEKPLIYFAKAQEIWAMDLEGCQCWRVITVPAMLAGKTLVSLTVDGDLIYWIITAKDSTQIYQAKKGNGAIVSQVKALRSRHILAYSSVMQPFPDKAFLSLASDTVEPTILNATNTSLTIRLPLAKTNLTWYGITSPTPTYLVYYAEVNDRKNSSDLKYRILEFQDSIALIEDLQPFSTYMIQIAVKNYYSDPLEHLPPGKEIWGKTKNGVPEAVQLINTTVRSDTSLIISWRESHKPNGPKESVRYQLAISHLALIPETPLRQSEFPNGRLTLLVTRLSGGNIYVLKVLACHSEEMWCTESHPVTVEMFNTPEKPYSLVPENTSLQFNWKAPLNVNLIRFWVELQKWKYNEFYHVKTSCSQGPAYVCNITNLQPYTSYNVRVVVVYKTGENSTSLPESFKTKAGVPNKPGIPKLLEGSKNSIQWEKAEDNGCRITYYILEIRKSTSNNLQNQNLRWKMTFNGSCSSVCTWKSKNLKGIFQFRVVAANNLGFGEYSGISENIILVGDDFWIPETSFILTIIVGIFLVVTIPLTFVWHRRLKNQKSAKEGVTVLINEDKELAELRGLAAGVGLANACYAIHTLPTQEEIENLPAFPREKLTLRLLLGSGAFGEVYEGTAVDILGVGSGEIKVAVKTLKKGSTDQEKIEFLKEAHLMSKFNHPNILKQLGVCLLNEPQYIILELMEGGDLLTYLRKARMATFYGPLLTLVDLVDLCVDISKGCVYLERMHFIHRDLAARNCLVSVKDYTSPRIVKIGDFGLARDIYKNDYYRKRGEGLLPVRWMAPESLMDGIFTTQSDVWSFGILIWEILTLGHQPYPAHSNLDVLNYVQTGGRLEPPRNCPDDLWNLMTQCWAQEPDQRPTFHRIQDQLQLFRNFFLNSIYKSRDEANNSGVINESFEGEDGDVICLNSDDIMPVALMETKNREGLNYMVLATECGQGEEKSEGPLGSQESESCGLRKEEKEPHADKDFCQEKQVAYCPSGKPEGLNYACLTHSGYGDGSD
Chain of Tyrosine-protein kinase Srms (Homo sapiens) (Q9H3Y6 whole entry): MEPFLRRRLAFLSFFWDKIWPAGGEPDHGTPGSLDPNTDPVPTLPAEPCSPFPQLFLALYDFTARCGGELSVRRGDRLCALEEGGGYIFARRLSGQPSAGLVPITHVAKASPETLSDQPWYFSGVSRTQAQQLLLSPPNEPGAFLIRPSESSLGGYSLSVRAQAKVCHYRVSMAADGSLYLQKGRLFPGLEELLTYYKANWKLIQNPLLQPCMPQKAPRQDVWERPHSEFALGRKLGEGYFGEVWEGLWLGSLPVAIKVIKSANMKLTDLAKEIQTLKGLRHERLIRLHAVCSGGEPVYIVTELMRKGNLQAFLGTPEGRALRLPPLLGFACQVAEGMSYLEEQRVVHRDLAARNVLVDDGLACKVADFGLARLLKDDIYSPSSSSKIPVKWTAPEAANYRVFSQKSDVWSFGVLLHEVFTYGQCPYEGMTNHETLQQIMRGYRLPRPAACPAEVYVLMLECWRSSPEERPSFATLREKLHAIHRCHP

As a reminder, the inhibition is the change of the read-out against control, counted positive when it falls. Turning to `CCc1ccc(Oc2nccc(-c3c(-c4ccc(F)cc4)ncn3C3CCNCC3)n2)cc1`, the inhibition in assay [1] was 13.8%; in [2], 0.83%; in [3], -0.45%; in [4], -1.83%; in assay [5] it was 2.07%; in assay [6] it was 3.04%. The inhibition was 7.38% in assay [7]; 3.58% in assay [8]; 4.57% in assay [9]; 4% in [10]; 8.79% in assay [11]; 3.67% in assay [12]. Besides, the inhibition in [13] was 2.97%; in [14] it was 6.34%; in [15] it was 6.93%; in assay [16] it was 10.2%; in assay [17], 10%; in assay [18], -0.71%. In addition, the inhibition in [19] is -0.39%; in [20], 0.89%.

Take `Fc1ccc(-c2ncn(CCCN3CCOCC3)c2-c2ccncc2)cc1`: the inhibition is 6.02% in assay [1]; 0.05% in [2]; -1.57% in assay [3]; 0.29% in assay [4]; -0.89% in [5]; 0.8% in assay [6]. Also, the inhibition is 2.72% in assay [7]; -0.64% in assay [8]; 0.11% in [9]; 2.85% in [10]; 7.08% in assay [11]; -2.7% in assay [12]. Also, the inhibition is 0.97% in assay [13]; 2.12% in [14]; 4.63% in assay [15]; 3.31% in [16]; 1.01% in [17]; -3.46% in assay [18]. Besides, the figures for the inhibition in assay [19] and in assay [20] were -3.16% and 2.97%, respectively.

As for `C[C@@H](Oc1cc(-n2cnc3ccc(OC4CCN(C)CC4)cc32)sc1C(N)=O)c1ccccc1Cl`, the inhibition is 70.8% in [1]; 3.35% in assay [2]; 3.66% in assay [3]; 4.13% in [4]; 11.7% in assay [5]; 3.19% in assay [6]. The inhibition in assay [7] came out at 16.5%; in assay [8], 2.32%; in assay [9], 15.8%; in assay [10] it was 6.79%; in [11], 22%; in assay [12], 0.07%. For the same molecule, the inhibition is 9.84% in assay [13]; 8.31% in assay [14]; 15.5% in assay [15]; 10.3% in assay [16]; 18.7% in assay [17]; -0.74% in assay [18]. Also, the values for the inhibition in [19] and in assay [20] were -2.64% and -0.76%, respectively.

As to `C[C@@H](Oc1cc(-n2cnc3ccc(OCC4CCN(C)CC4)cc32)sc1C(N)=O)c1ccccc1Cl`, the inhibition worked out at 84.7% in [1]; 3.53% in assay [2]; 3.93% in assay [3]; 5.71% in assay [4]; 13.7% in assay [5]; 6.25% in assay [6]. In addition, the inhibition in assay [7] was 18.2%; in assay [8] it was 5.76%; in assay [9], 16.7%; in assay [10], 8.22%; in assay [11] it was 20.1%; in [12], 0.85%. The inhibition is 13.1% in [13]; 10.2% in assay [14]; 21.6% in [15]; 11.9% in [16]; 33.2% in [17]; -3.18% in [18]. Further, the figures for the inhibition in assay [19] and in assay [20] were -0.97% and -0.18%, respectively.

For `CN(C)CCOc1ccc(-c2cc(-c3ccc4c(c3)CCC4=NO)c(-c3ccncc3)o2)cc1`, the inhibition in assay [1] is 9.14%; in assay [2], -1.02%; in [3], 0.49%; in [4], -7.75%; in assay [5], 0.57%; in [6] it was 3.54%. For the same molecule, the inhibition was 1.85% in assay [7]; 0.61% in [8]; 1.37% in [9]; -1.98% in assay [10]; 9.08% in assay [11]; -0.03% in assay [12]. Moreover, the inhibition in assay [13] was 22.4%; in assay [14], -1.28%; in [15], 0.64%; in assay [16], 1.1%; in [17] it was 2.61%; in [18], 3%. The inhibition worked out at 3.76% in assay [19] and 0.85% in assay [20].

As for `NC(=O)c1cc(-c2ccc(F)cc2)cc(-c2ccncc2)c1N`, the inhibition in [1] turned out to be 5.05%; in [2], 1.66%; in [3], 1.82%; in [6] it was 6.04%; in [7] it was 1.69%; in assay [8] it was 2.31%. The inhibition turned out to be 2.03% in assay [9]; 4.64% in [10]; 8.5% in assay [11]; 3.91% in assay [12]; 2.73% in assay [13]; 3.93% in [14]. The inhibition in [15] was 6.41%; in [16] it was -1.61%; in assay [17], 10.9%; in assay [18] it was -0.29%; in [19], -1.13%; in [20], -2.32%.

For the molecule `C/C(Nc1ccc(S(N)(=O)=O)cc1)=C1/C(=O)Nc2ccccc21`, the inhibition is 43.1% in assay [1]; 1.09% in assay [2]; 0.76% in assay [3]; -1.67% in [4]; 17.8% in assay [5]; 6.38% in [6]. For the same molecule, the inhibition stood at 35.9% in [7]; 13% in [8]; 53.9% in assay [9]; 5.97% in assay [10]; 40.3% in assay [11]; 5.82% in assay [12]. The inhibition in assay [13] is 4%; in assay [14] it was 3.08%; in assay [15] it was 8.7%; in [16], -2.31%; in assay [17], 0.81%; in assay [18], 1.16%. Moreover, the results for the inhibition in [19] and in assay [20] were 4.16% and -1.12%, respectively.

Take `Cc1nnc(-c2ccc(C)c(-c3ccc(C(=O)NCc4ccc(Cl)cc4)cc3)c2)o1`: the inhibition in [1] was found to be 3.27%; in [2], 1.52%; in assay [3], 2.43%; in assay [4], 6.59%; in assay [5], 10.6%; in assay [6], 8.83%. The inhibition came to 2.3% in assay [7]; 2.03% in [8]; 2.91% in assay [9]; 1.1% in assay [10]; 7.75% in assay [11]; 1.1% in assay [12]. The inhibition in assay [13] was 2.52%; in [14], 4.75%; in assay [15], 7.75%; in assay [16] it was -1.25%; in [17] it was 7.15%; in [18] it was -2.08%. The inhibition in assay [19] is -0.92%; in assay [20], -5.79%.

On to `CCc1cccc(CC)c1/C=C/c1cncc(C(=O)NC)c1`, for which the inhibition in [1] came out at 9.24%; in assay [2], 0.72%; in [3], 2.05%; in assay [4] it was 4.52%; in assay [5] it was 5.62%; in assay [6], 6.73%. The inhibition in [7] is 7.18%; in [9], 3.16%; in assay [10] it was 5.49%; in assay [11], 2.43%; in assay [12], -0.25%; in [13], 6%. In addition, the inhibition is 2.24% in [14]; 4.93% in assay [15]; 2.97% in assay [16]; 10.2% in assay [17]; 0.35% in [18]; -0.17% in assay [19]. Further, the inhibition in assay [20] is -3.77%.

Consider `NC(=O)c1ccc(Oc2nccc(-c3c(-c4ccc(F)cc4)ncn3C3CCNCC3)n2)cc1`, for which the inhibition in assay [1] was 6.41%; in [2], 2.8%; in [3], 4.67%; in assay [4], -0.03%; in assay [5], 10.9%; in assay [6], 1.55%. The inhibition amounted to 2.99% in assay [7]; 2.2% in assay [8]; 5.79% in assay [9]; 3.11% in assay [10]; 3.63% in assay [11]; 4.31% in assay [12]. For the same molecule, the inhibition in [13] is 6.11%; in [14] it was 9.43%; in [15], 7.5%; in assay [16], 13%; in assay [17], 13.6%; in assay [18], -3.65%. Moreover, the inhibition is -3.42% in assay [19] and -0.16% in assay [20].

For the molecule `COc1cc(Nc2ncc3c(C)nc(-c4cccc(Oc5ccccc5)c4)n3n2)cc(OC)c1OC`, the inhibition in assay [1] was 10.4%; in [2] it was 0.9%; in assay [3] it was 0.75%; in assay [4], 5.25%; in assay [5], 6.67%; in assay [6], 4.22%. Also, the inhibition in assay [7] turned out to be 29.1%; in assay [8], 8.26%; in assay [9], 43%; in assay [10] it was 3.87%; in [11], 12.9%; in assay [12], 2.03%. For the same molecule, the inhibition in [13] was 2.13%; in assay [14], 13.1%; in assay [15] it was 14.7%; in assay [16], -4.09%; in assay [17], 21.7%; in assay [18] it was 0.72%. For the same molecule, the inhibition in assay [19] is -0.11%; in assay [20] it was 0.87%.

Consider `Fc1ccc(-c2ncn(C3CCNCC3)c2-c2ccnc(Oc3ccc(Oc4ccccc4)cc3)n2)cc1`, for which the inhibition in assay [1] was found to be 3.75%; in [2], 2.37%; in [3] it was 2.86%; in assay [4], 3.19%; in assay [5], 6.71%; in assay [6], 2.36%. Further, the inhibition worked out at 5.4% in assay [7]; 3.16% in assay [8]; 7.16% in assay [9]; 15.6% in assay [10]; 4.3% in assay [11]; 0.16% in assay [12]. The inhibition in [13] was 0.94%; in assay [14], 12.1%; in assay [15], 11%; in [16], 10.9%; in [17], 15.3%; in [18], -1.67%. Besides, the inhibition is -1.36% in assay [19] and 0.87% in assay [20].

As for `COc1cc2ncn(-c3cc(OCCc4ccccc4)c(C(N)=O)s3)c2cc1OC`, the inhibition in assay [1] was 49.9%; in [2], 0.72%; in [3], 1.86%; in assay [4], 3.82%; in assay [5], 4.2%; in assay [6], 3.22%. The inhibition in assay [7] was 23.2%; in assay [8], 0.58%; in [9] it was 9.89%; in assay [10], 6.66%; in assay [11], 21.3%; in [12] it was -1.46%. Moreover, the inhibition in assay [13] was 6.81%; in assay [14], 3.89%; in [15], 6.98%; in [16], 1.6%; in [17], 12.9%; in assay [18] it was -2.94%. For the same molecule, the inhibition was -2.68% in assay [19] and -2.02% in [20].

For `O=C1Nc2ccc(I)cc2C1=Cc1cc(Br)c(O)c(Br)c1`, the inhibition was found to be 2.27% in [1]; 2.55% in [2]; 4.15% in assay [3]; 5.41% in [4]; 3.05% in assay [5]; 5.98% in assay [6]. The inhibition worked out at 7.84% in assay [7]; 1.81% in [8]; 12% in assay [9]; 6.36% in assay [10]; 5.79% in assay [11]; 8.18% in [12]. Moreover, the inhibition in assay [13] was 13.2%; in assay [14], 6.23%; in assay [15], 8.1%; in [16], 8.18%; in [17], 14.2%; in assay [18], 2.19%. In addition, the inhibition in assay [19] worked out at 27.2%; in assay [20] it was 1.97%.
